Test results: PubChem BioAssay AID1159580 (chemical genetic matrix, 2015)
Screen size: about 5,500 compounds; about 2,000 (36%) were called active. Inconclusive results (about 18%) are left out. Rule as the data show it: active = normalized growth mostly below about 0.91 (no sharp cut-off); inconclusive = no clear call, values can overlap the other calls; inactive = mostly above about 0.92. The list shows a part of the results.

Assay: chemical genetic growth profiling, strain panel (AID 1159580);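 also: tested at 20 µM; growth read once vehicle control cultures reached saturation at 30 °C; 1 = growth at the plate median or of vehicle wells; lower values mean less growth of the strain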
Settings: growth OD

Measured: normalized growth

N#Cc1c(Cl)cccc1Cl
inactive: S. cerevisiae deletion strains, locus YJR075W, strain HOC1, stronger effect = lower value 1.02 | S. cerevisiae deletion strains, locus YKL009W, strain mrt4, stronger effect = lower value 1.02 | S. cerevisiae deletion strains, locus YKL068W, stronger effect = lower value 1.01 | S. cerevisiae deletion strains, locus YKL085W, strain MDH1 (second series), stronger effect = lower value 1.01 | S. cerevisiae deletion strains, locus YKL085W, strain MDH1, stronger effect = lower value 1.01 | S. cerevisiae deletion strains, locus YKL160W, strain elf1, stronger effect = lower value 0.981 | S. cerevisiae deletion strains, locus YKL190W, strain CNB1, stronger effect = lower value 1.02 | S. cerevisiae deletion strains, locus YKR001C, strain vps1, stronger effect = lower value 1.01 | S. cerevisiae deletion strains, locus YKR026C, strain gcn3, stronger effect = lower value 0.982 | S. cerevisiae deletion strains, locus YKR091W, strain srl3, stronger effect = lower value 0.978 | S. cerevisiae deletion strains, locus YLL001W, strain dnm1, stronger effect = lower value 0.988 | S. cerevisiae deletion strains, locus YLL026W, stronger effect = lower value 0.975 | S. cerevisiae deletion strains, locus YLL041C, strain sdh2, stronger effect = lower value 0.977 | S. cerevisiae deletion strains, locus YLR027C, strain aat2, stronger effect = lower value 0.959 | S. cerevisiae deletion strains, locus YLR039C, strain RIC1, stronger effect = lower value 1.01 | S. cerevisiae deletion strains, locus YLR058C, strain SHM2, stronger effect = lower value 1.02 | S. cerevisiae deletion strains, locus YLR102C, strain apc9, stronger effect = lower value 1.01 | S. cerevisiae deletion strains, locus YLR113W, strain HOG1, stronger effect = lower value 0.987 | S. cerevisiae deletion strains, locus YLR221C, strain rsa3, stronger effect = lower value 0.971 | S. cerevisiae deletion strains, locus YLR258W, strain gsy2, stronger effect = lower value 0.991 | S. cerevisiae deletion strains, locus YLR262C, strain YPT6 (second series), stronger effect = lower value 0.999 | S. cerevisiae deletion strains, locus YLR262C, strain YPT6, stronger effect = lower value 1.05 | S. cerevisiae deletion strains, locus YLR268W, strain sec22, stronger effect = lower value 0.999 | S. cerevisiae deletion strains, locus YLR320W, strain mms22, stronger effect = lower value 0.988 | S. cerevisiae deletion strains, locus YLR330W, strain CHS5, stronger effect = lower value 1.01 | S. cerevisiae deletion strains, locus YLR342W, strain FKS1 (second series), stronger effect = lower value 1.04 | S. cerevisiae deletion strains, locus YLR342W, strain FKS1, stronger effect = lower value 0.978 | S. cerevisiae deletion strains, locus YLR357W, strain rsc2, stronger effect = lower value 0.978 | S. cerevisiae deletion strains, locus YLR370C, strain arc18, stronger effect = lower value 0.965 | S. cerevisiae deletion strains, locus YLR371W, strain rom2, stronger effect = lower value 1.01 | S. cerevisiae deletion strains, locus YLR384C, strain iki3, stronger effect = lower value 0.975 | S. cerevisiae deletion strains, locus YLR418C, strain cdc73, stronger effect = lower value 1.01 | S. cerevisiae deletion strains, locus YML016C, strain PPZ1, stronger effect = lower value 1.01 | S. cerevisiae deletion strains, locus YML032C, strain rad52, stronger effect = lower value 1.02 | S. cerevisiae deletion strains, locus YML120C, strain ndi1, stronger effect = lower value 0.988 | S. cerevisiae deletion strains, locus YML124C, strain tub3, stronger effect = lower value 1.01 | S. cerevisiae deletion strains, locus YMR058W, strain fet3, stronger effect = lower value 0.968 | S. cerevisiae deletion strains, locus YMR078C, strain ctf18, stronger effect = lower value 1.02 | S. cerevisiae deletion strains, locus YMR125W, strain sto1, stronger effect = lower value 0.974 | S. cerevisiae deletion strains, locus YMR129W, stronger effect = lower value 1.01 | S. cerevisiae deletion strains, locus YMR205C, strain PFK2, stronger effect = lower value 1.01 | S. cerevisiae deletion strains, locus YMR223W, strain ubp8, stronger effect = lower value 1.01 | S. cerevisiae deletion strains, locus YMR231W, strain pep5, stronger effect = lower value 0.982 | S. cerevisiae deletion strains, locus YMR263W, strain SAP30, stronger effect = lower value 1.02 | S. cerevisiae deletion strains, locus YMR307W, strain GAS1, stronger effect = lower value 1.01 | S. cerevisiae deletion strains, locus YNL067W, strain RPL9B, stronger effect = lower value 1.01 | S. cerevisiae deletion strains, locus YNL071W, strain lat1, stronger effect = lower value 0.985 | S. cerevisiae deletion strains, locus YNL128W, strain TEP1, stronger effect = lower value 1.01 | S. cerevisiae deletion strains, locus YNL153C, strain GIM3, stronger effect = lower value 1.01 | S. cerevisiae deletion strains, locus YNL183C, strain NPR1, stronger effect = lower value 0.902 | S. cerevisiae deletion strains, locus YNL209W, strain ssb2, stronger effect = lower value 0.995 | S. cerevisiae deletion strains, locus YNL233W, strain BNI4, stronger effect = lower value 1.02 | S. cerevisiae deletion strains, locus YNL248C, strain rpa49, stronger effect = lower value 0.971 | S. cerevisiae deletion strains, locus YNL250W, strain rad50, stronger effect = lower value 1.02 | S. cerevisiae deletion strains, locus YNL271C, strain bni1, stronger effect = lower value 1.02 | S. cerevisiae deletion strains, locus YNL298W, strain CLA4, stronger effect = lower value 1.02 | S. cerevisiae deletion strains, locus YNL307C, strain MCK1, stronger effect = lower value 1.01 | S. cerevisiae deletion strains, locus YNL322C, strain KRE1 (second series), stronger effect = lower value 0.978 | S. cerevisiae deletion strains, locus YNL322C, strain KRE1, stronger effect = lower value 1.01 | S. cerevisiae deletion strains, locus YNR049C, strain mso1, stronger effect = lower value 0.958 | S. cerevisiae deletion strains, locus YNR052C, strain pop2, stronger effect = lower value 1.02 | S. cerevisiae deletion strains, locus YOL006C, strain TOP1, stronger effect = lower value 1.04 | S. cerevisiae deletion strains, locus YOL012C, strain htz1 1.37 | S. cerevisiae deletion strains, locus YOL147C, strain pex11, stronger effect = lower value 1.01 | S. cerevisiae deletion strains, locus YOR001W, strain rrp6, stronger effect = lower value 0.993 | S. cerevisiae deletion strains, locus YOR061W, strain CKA2, stronger effect = lower value 1.01 | S. cerevisiae deletion strains, locus YOR069W, strain VPS5, stronger effect = lower value 1 | S. cerevisiae deletion strains, locus YOR070C, strain gyp1, stronger effect = lower value 0.991 | S. cerevisiae deletion strains, locus YOR080W, strain dia2, stronger effect = lower value 0.963 | S. cerevisiae deletion strains, locus YOR083W, strain WHI5, stronger effect = lower value 0.974 | S. cerevisiae deletion strains, locus YOR106W, strain vam3, stronger effect = lower value 0.974 | S. cerevisiae deletion strains, locus YOR136W, strain idh2, stronger effect = lower value 1.01 | S. cerevisiae deletion strains, locus YOR144C, strain elg1, stronger effect = lower value 1.01 | S. cerevisiae deletion strains, locus YOR184W, strain ser1, stronger effect = lower value 1.03 | S. cerevisiae deletion strains, locus YOR231W, strain MKK1, stronger effect = lower value 0.966 | S. cerevisiae deletion strains, locus YOR265W, strain rbl2, stronger effect = lower value 0.966 | S. cerevisiae deletion strains, locus YOR270C, strain vph1, stronger effect = lower value 1.01 | S. cerevisiae deletion strains, locus YOR290C, strain snf2, stronger effect = lower value 0.985 | S. cerevisiae deletion strains, locus YOR316C, strain cot1, stronger effect = lower value 1.01 | S. cerevisiae deletion strains, locus YPL051W, strain arl3, stronger effect = lower value 0.995 | S. cerevisiae deletion strains, locus YPL055C, strain LGE1, stronger effect = lower value 1.05 | S. cerevisiae deletion strains, locus YPL078C, strain atp4, stronger effect = lower value 0.984 | S. cerevisiae deletion strains, locus YPL106C, strain sse1, stronger effect = lower value 0.975 | S. cerevisiae deletion strains, locus YPL240C, strain hsp82, stronger effect = lower value 0.979 | S. cerevisiae deletion strains, locus YPL241C, strain CIN2, stronger effect = lower value 1.01 | S. cerevisiae deletion strains, locus YPL256C, strain CLN2, stronger effect = lower value 0.968 | S. cerevisiae deletion strains, locus YPR119W, strain clb2, stronger effect = lower value 1.01 | S. cerevisiae deletion strains, locus YPR141C, strain kar3, stronger effect = lower value 1.02 | S. cerevisiae deletion strains, locus YPR163C, strain tif3, stronger effect = lower value 1.02 | S. cerevisiae deletion strains, locus YPR167C, strain met16, stronger effect = lower value 1.02 | S. cerevisiae deletion strains, strain wtn01, stronger effect = lower value 1.02 | S. cerevisiae strains, strain wild type, stronger effect = lower value 1.01
